The source of these data is ChEMBL document CHEMBL1961873, “Compounds: GSK PKIS; Assays: Nanosyn kinase panel” (2012).

Structures are written as SMILES.

For experiment [1], the target named is T1, 3-phosphoinositide-dependent protein kinase 1 (Homo sapiens) (UniProt O15530).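 Further: values are mean inhibition of PDK1.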
T1 sequence (whole entry): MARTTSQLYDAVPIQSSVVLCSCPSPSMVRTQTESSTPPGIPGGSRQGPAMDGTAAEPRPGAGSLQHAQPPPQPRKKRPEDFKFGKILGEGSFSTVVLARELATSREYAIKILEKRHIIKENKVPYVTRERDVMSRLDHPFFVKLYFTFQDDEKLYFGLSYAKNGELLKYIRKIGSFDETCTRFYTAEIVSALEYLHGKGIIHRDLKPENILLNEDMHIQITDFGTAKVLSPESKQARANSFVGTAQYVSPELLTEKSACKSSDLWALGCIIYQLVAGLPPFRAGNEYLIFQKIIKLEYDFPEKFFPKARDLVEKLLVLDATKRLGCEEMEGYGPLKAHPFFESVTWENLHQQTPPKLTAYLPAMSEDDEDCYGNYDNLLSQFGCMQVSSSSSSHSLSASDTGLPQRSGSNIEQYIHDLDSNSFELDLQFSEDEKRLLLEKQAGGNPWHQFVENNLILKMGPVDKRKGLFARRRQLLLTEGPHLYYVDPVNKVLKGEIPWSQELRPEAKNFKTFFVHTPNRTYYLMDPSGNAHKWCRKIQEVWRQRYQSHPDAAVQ
The conditions noted are these: at 0.1 µM.

Experiment [2] has as its target cAMP-dependent protein kinase catalytic subunit alpha (Homo sapiens) (UniProt P17612). The conditions noted are these: at 0.1 µM.
The target is the same in experiment [3]. The note with it: at 1 µM.
In experiment [4] the target is Protein kinase C alpha type (Homo sapiens) (UniProt P17252). The note with it: at 0.1 µM.
Experiment [5] has the same target. The note with it: at 1 µM.
Experiment [6] concerns the target Protein kinase C beta type (Homo sapiens) (UniProt P05771). The conditions noted are these: at 0.1 µM.
Experiment [7] has the same target. The conditions noted are these: at 1 µM.
Experiment [8] addresses Protein kinase C eta type (Homo sapiens) (UniProt P24723). The conditions noted are these: at 0.1 µM.
For experiment [9] the target is unchanged. The note with it: at 1 µM.
Experiment [10] addresses Protein kinase C gamma type (Homo sapiens) (UniProt P05129). The conditions noted are these: at 0.1 µM.

Protein kinase C eta type (Homo sapiens), sequence (P24723 whole entry): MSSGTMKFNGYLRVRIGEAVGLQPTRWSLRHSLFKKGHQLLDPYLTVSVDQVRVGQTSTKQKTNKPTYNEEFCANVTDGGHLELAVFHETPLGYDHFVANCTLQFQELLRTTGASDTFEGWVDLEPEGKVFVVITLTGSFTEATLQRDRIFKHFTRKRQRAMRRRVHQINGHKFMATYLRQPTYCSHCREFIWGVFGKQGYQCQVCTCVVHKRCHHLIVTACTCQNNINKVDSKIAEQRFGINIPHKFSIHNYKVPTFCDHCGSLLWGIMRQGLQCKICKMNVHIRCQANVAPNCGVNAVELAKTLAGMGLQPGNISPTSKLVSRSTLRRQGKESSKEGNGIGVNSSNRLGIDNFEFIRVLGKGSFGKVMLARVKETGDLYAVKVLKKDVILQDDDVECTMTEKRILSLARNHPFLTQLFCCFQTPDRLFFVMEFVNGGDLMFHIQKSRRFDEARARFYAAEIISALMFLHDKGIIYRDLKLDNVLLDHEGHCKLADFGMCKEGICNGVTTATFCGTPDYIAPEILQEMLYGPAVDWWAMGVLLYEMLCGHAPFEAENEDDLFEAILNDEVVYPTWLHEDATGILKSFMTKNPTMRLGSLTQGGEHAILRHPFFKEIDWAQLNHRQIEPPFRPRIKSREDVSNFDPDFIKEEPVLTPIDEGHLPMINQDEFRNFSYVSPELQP
Protein kinase C beta type (Homo sapiens), sequence (P05771 2-671 limits assumed): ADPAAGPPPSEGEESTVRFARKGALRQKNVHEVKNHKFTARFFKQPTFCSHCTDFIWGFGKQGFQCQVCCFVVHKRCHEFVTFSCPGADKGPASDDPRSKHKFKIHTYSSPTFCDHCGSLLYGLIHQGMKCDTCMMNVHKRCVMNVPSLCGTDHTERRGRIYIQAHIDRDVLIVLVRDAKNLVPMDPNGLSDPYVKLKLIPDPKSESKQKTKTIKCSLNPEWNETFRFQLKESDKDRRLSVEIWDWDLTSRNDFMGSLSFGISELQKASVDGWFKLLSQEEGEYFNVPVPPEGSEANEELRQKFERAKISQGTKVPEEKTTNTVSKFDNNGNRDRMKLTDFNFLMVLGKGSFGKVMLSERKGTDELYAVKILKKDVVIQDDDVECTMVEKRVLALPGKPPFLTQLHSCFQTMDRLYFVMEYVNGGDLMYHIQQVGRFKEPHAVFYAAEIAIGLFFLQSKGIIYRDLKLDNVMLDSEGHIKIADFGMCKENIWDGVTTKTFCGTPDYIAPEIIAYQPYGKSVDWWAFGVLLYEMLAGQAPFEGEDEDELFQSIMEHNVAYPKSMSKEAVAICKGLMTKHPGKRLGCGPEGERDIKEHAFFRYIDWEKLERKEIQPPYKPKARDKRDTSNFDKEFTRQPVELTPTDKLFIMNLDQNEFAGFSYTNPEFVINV

Regarding `COc1cccc(-n2ncc3c(N/N=C/c4ccncc4)ncnc32)c1`, the inhibition (in general, the change of the read-out against control, counted positive when it falls) in [1] is 3.34%; in [2], 1.96%; in experiment [3], 4.25%; in experiment [4] it was 2.71%; in experiment [5], 8.07%; in experiment [6], 1.63%. Besides, the inhibition in experiment [7] came to 7.79%; in experiment [8] it was 4.72%; in experiment [9], 2.1%; in experiment [10], 1.76%.
Regarding `NS(=O)(=O)c1ccc(-c2ccc3c(NC(=O)C4CC4)n[nH]c3c2)cc1`, the inhibition is 2.67% in [1]; 1.34% in experiment [2]; 1.63% in experiment [3]; 0.82% in [4]; 0.13% in experiment [5]; -1.4% in [6]. The inhibition in [7] is -0.63%; in experiment [8], 3.31%; in experiment [9] it was -0.1%; in experiment [10], -1.07%.
With `NC(=O)c1sc(-n2cnc3cc(C(F)(F)F)ccc32)cc1OCc1ccccc1Br`, the inhibition in experiment [1] is 2.62%; in experiment [2], 2.16%; in experiment [3] it was 1.95%; in [4], 0.19%; in [5], 1.07%; in experiment [6], 0.86%. Also, the inhibition in [7] was -1.32%; in [8], 3.02%; in experiment [9] it was -0.28%; in experiment [10], 0.48%.
On to `COc1cc(C=NNc2ncnc3c2cnn3Cc2ccccc2)ccc1O`, for which the inhibition in experiment [1] is -3.37%; in [2], -0.54%; in experiment [3] it was 5.93%; in experiment [4], -0.63%; in experiment [5] it was 3.5%; in experiment [6], 0.36%. The inhibition in [7] was 3.19%; in experiment [8] it was -5.63%; in [9], -0.89%; in [10], -2.68%.
With `CCn1c(-c2nonc2N)nc2c(C#CC(C)(C)O)nc(O[C@@H](CN)c3ccccc3)cc21`, the inhibition was found to be 3.51% in experiment [1]; 80.3% in experiment [2]; 81.6% in [3]; 15.8% in [4]; 69.7% in [5]; 44.8% in experiment [6]. Besides, the inhibition in experiment [7] came out at 71.4%; in experiment [8], 96.3%; in experiment [9], 99%; in experiment [10], 54.7%.
In the case of `NS(=O)(=O)c1ccc(N/C=C2\C(=O)Nc3ccc4ncsc4c32)cc1`, the inhibition in experiment [1] was 20.8%; in experiment [2], 2.9%; in experiment [3], 6.91%; in experiment [4], 1.26%; in experiment [5], 3.04%; in [6], -0.49%. In addition, the inhibition in [8] worked out at 1.67%; in experiment [9] it was 6.53%; in experiment [10] it was 1.16%.
For the molecule `Fc1ccc(-c2ncn(C3CCNCC3)c2-c2ccnc(Oc3ccccc3)n2)cc1`, the inhibition in experiment [1] is 0.7%; in experiment [2], 7.46%; in [3], 43.6%; in [4], -3.5%; in experiment [5] it was -0.8%; in experiment [6], 0.95%. The inhibition worked out at 8.43% in experiment [7], 3.65% in experiment [8], 1.37% in experiment [9] and 0.03% in [10].
On to `CCn1c(-c2nonc2N)nc2c(C#CC(C)(C)O)ncc(OCC3CCNCC3)c21`, for which the inhibition is 2.18% in experiment [1]; 44.1% in [2]; -1.9% in experiment [4]; 13.4% in experiment [5]; 29.9% in experiment [6]; 64.4% in experiment [7]. For the same molecule, the values for the inhibition in experiment [8], in experiment [9] and in [10] were 83.7%, 97.8% and 6.74%, respectively.
Take `Cc1cc(-c2ccco2)cc(C)c1/C=C/c1cncc(-c2nn[nH]n2)c1`: the inhibition in experiment [1] is -0.25%; in experiment [2], -2.7%; in [3], 1.88%; in experiment [4] it was 0.15%; in experiment [5], 0.97%; in experiment [6] it was -0.49%. In addition, the inhibition in [7] worked out at 0.6%; in experiment [8] it was 1.26%; in experiment [9] it was 2.42%; in experiment [10] it was 0.18%.
On to `CCn1c(-c2nonc2N)nc2c(C#CCN)ncc(OCCCN)c21`, for which the inhibition turned out to be 1.2% in experiment [1]; 7.1% in [2]; 1.06% in [4]; 4.21% in [5]; 14.7% in experiment [6]; 47.8% in [7]. The results for the inhibition in experiment [8], in [9] and in [10] were 19.6%, 73.4% and 3.97%, respectively.
On to `COc1cc2c(cc1Nc1nc(Nc3ccsc3C(N)=O)c3cc[nH]c3n1)N(C(=O)CN(C)C)CCC2`, for which the inhibition in [1] is 0.7%; in experiment [2], 4.62%; in experiment [3], 3.81%; in experiment [4] it was 1.91%; in [5], 10.2%; in [6], -0.18%. Moreover, the inhibition in [7] was found to be 1.94%; in experiment [8] it was 1.28%; in [9] it was 3.46%.
With `COc1cccc(COc2cc(-n3cnc4ccccc43)sc2C(N)=O)c1`, the inhibition in [1] is 12.1%; in experiment [2] it was 2.47%; in experiment [3], 0.86%; in experiment [4], -0.54%; in [5] it was 0%; in experiment [6], -0.69%. Besides, the inhibition in [7] was 0.94%; in experiment [8] it was 0.43%; in experiment [9], 1.12%; in [10], 1.09%.
In the case of `CCn1c(-c2nonc2N)nc2c(C#CC(C)(C)O)ncc(OC[C@@H]3CCCN3)c21`, the inhibition in experiment [1] is 0.24%; in experiment [2], 68.7%; in experiment [3] it was 81.2%; in experiment [4], 2.42%; in experiment [5], 18.4%; in experiment [6], 30.1%. Besides, the inhibition in experiment [7] turned out to be 61.3%; in experiment [8], 87.1%; in [9], 96.3%; in experiment [10], 9.3%.
`Nc1nonc1-c1nc2cnccc2n1C1CCCCC1`: the inhibition in experiment [1] was 0.3%; in experiment [2] it was 19.5%; in experiment [4], 2.45%; in experiment [5], 38.4%; in [6] it was 31%; in experiment [7], 65.3%. In addition, the figures for the inhibition in experiment [8], in [9] and in experiment [10] were 42.3%, 88.5% and 8.45%, respectively.
